Laboratory results taken from PubChem BioAssay (NCI).
About 79,000 compounds went through this panel and 15% of them were active in at least one assay; those are over-represented in the sample as a whole. Values without a mark were called inactive. Activity calls are given as the source filed them. No stated cut-off is given here; in the data, active means growth inhibition above about 70%; inactive means the rest.

What was measured:
[1] = NCI Yeast Anticancer Drug Screen. Data for the rad50 strain (AID 155);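 further: 0% = growth of vehicle-only cultures of the same strain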; conditions: S. cerevisiae rad50 strain growth inhibition, hits give high values
How it was run: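 Vehicle-treated cultures provide the reference for the growth inhibition reported for compound-exposed, repair-deficient yeast.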

[2] = NCI Yeast Anticancer Drug Screen. Data for the mec2-1 strain (AID 157); conditions: S. cerevisiae mec2-1 strain, hits give high values
How it was run: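 Cells of the genetically defined mec2-1 yeast strain are incubated with test compound. Inhibition of growth is calculated against vehicle-treated controls.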

[3] = NCI Yeast Anticancer Drug Screen. Data for the sgs1 mgt1 strain (AID 161);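 further: 0% = growth of cultures given vehicle only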; conditions: S. cerevisiae sgs1 mgt1 strain, hits give high values
How it was run: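 Genetically altered yeast, compound exposure, growth inhibition relative to vehicle.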

[4] = NCI Yeast Anticancer Drug Screen. Data for the cln2 rad14 strain (AID 165);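 further: 0% = growth equal to vehicle treated cultures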; conditions: S. cerevisiae cln2 rad14 strain, hits give high values
How it was run: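 The screen exposed genetically defined yeast (cln2 rad14) to test compounds and scored growth inhibition relative to vehicle-treated controls.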

[5] = NCI Yeast Anticancer Drug Screen. Data for the bub3 strain (AID 167); conditions: S. cerevisiae bub3 mutant strain, hits give high values
How it was run: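 Mutant yeast screening strain plus compound; vehicle-treated cultures serve as the 0% inhibition reference.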

[6] = NCI Yeast Anticancer Drug Screen. Data for the mlh1 rad18 strain (AID 175); conditions: S. cerevisiae mlh1 rad18 strain growth inhibition, hits give high values
How it was run: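 Compound-treated yeast growth, normalised to vehicle controls. Strain bears defined DNA repair mutations.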

[7] = at 5.0 µM (retest, dose inferred, filed as 0.5)
[8] = at 50.0 µM (retest, dose inferred, filed as 5.0)

| SMILES | growth inhibition [1, 7] | growth inhibition [1, 8] | growth inhibition ([1]; at 50.0 µM) | growth inhibition [2, 7] | growth inhibition [2, 8] | growth inhibition ([2]; at 50.0 µM) | growth inhibition [3, 7] | growth inhibition [3, 8] | growth inhibition ([3]; at 50.0 µM) | growth inhibition [4, 7] | growth inhibition [4, 8] | growth inhibition ([4]; at 50.0 µM) | growth inhibition [5, 7] | growth inhibition [5, 8] | growth inhibition ([5]; at 50.0 µM) | growth inhibition [6, 7] | growth inhibition [6, 8] | growth inhibition ([6]; at 50.0 µM) |
| --- | --- | --- | --- | --- | --- | --- | --- | --- | --- | --- | --- | --- | --- | --- | --- | --- | --- | --- |
| C=C(CCC(C)C1CCC2(C)C3=C(CC(O)C12C)C1(C)CCC(O)C(C)(C)C1CC3)C(C)C(=O)O (stereo not given) | 11% | 88% (active) | 84.1% (active) | 15% | 91% (active) | 83% (active) | 20% | 90% (active) | 84.8% (active) | 40% | 96% (active) | 87.3% (active) | 29% | 94% (active) | 80.9% (active) | 30% | 95% (active) | 82.7% (active) |
| C/C(=C\c1ccccc1)c1ccncc1 | -17% | 48% | 64.7% | 14% | 12% | 44.2% | -8% | 51% | 65.6% | -8% | 21% | 35.9% | -9% | 48% | 45.8% | -11% | 24% | 54.9% |
| CCOc1ccccc1N1C(=O)C=CC1=O | 57% | 67% | 92% (active) | 60% | 75% (active) | 93.6% (active) | 99% (active) | 100% (active) | 93.8% (active) | 99% (active) | 100% (active) | 90.5% (active) | 100% (active) | 100% (active) | 92.3% (active) | 42% | 58% | 92.5% (active) |
| Cn1cc(NC(=O)c2cc(NC(=O)CCCCCCCCCCC(=O)Nc3cc(C(=O)Nc4cc(C(=O)NCCC(=N)N)n(C)c4)n(C)c3)cn2C)cc1C(=O)NCCC(=N)N | 92% (active) | 98% (active) | 89.5% (active) | 95% (active) | 98% (active) | 92% (active) | 95% (active) | 99% (active) | 92% (active) | 72% (active) | 97% (active) | 91.4% (active) | 96% (active) | 98% (active) | 91% (active) | 92% (active) | 97% (active) | 90.2% (active) |
| CC(CO)[C@H]1OC(=O)C=C2[C@@]13O[C@@H]3[C@H]1OC(=O)[C@@]3(C)[C@H]4O[C@H]4C[C@@]2(C)[C@@H]13 (stereo not given in full) | 51% | 98% (active) | 89.8% (active) | 47% | 99% (active) | 91% (active) | 58% | 97% (active) | 88.2% (active) | 59% | 98% (active) | 89.5% (active) | 66% | 98% (active) | 88.8% (active) | 61% | 97% (active) | 89.8% (active) |
| O=C(NCCN1CCN2Cc3[nH]c4ccccc4c3CC2C1)c1ccc(Cl)cc1 (stereo not given) | 9% | 50% | 51.6% | 10% | 40% | 46.8% | 1% | 50% | 61% | 27% | 72% (active) | 55.6% | 26% | 53% | 50.5% | 8% | 60% | 53.5% |
| Cc1c(Cl)cccc1N=NC(=O)NNc1cccc(Cl)c1C | 1% | 96% (active) | 85.4% (active) | 29% | 96% (active) | 82.1% (active) | -1% | 97% (active) | 74.5% (active) | 29% | 97% (active) | 80.5% (active) | -12% | 97% (active) | 83.3% (active) | 1% | 98% (active) | 81.5% (active) |
| O=C(O)[C@@H]1CCCC[C@@H]1C(=O)N(C1CCCCC1)C1CCCCC1 | -4% | 79% (active) | 45.1% | -15% | 86% (active) | 14% | 8% | 73% (active) | 59% | -7% | 96% (active) | 28.6% | -5% | 96% (active) | 9.45% | -39% | 89% (active) | 0.5% |
| COc1ccccc1OC(=O)Oc1ccccc1OC | -1% | 19% | 36.6% | -3% | -3% | -11.1% | -1% | 12% | 9.45% | 4% | 4% | -37.4% | 1% | 9% | 57.8% | -4% | -5% | 50% |
| O=c1[nH]c2ccccc2nc1CBr | 5% | 95% (active) | 30.9% | 16% | 99% (active) | 71.2% (active) | 8% | 98% (active) | 91.2% (active) | 0% | 95% (active) | 1.85% | 14% | 98% (active) | 90.2% (active) | 16% | 99% (active) | 91.1% (active) |
